HTR5A ag: HTR5A agonists in luminescence cell assay, primary screen, counter-screen for OPRM1-OPRD1 heterodimer agonist project, full-deck HTS; cell-based; actives 0.61% (n = 340,000); activation, % at 9.3 µM; in the data active = activation mostly above about 9.5%, no sharp cut-off; inactive = mostly below about 7.6%;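 also: 0% = cells with vehicle only and 100% = reference agonist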
Target sequence (P47898 whole entry, looked up): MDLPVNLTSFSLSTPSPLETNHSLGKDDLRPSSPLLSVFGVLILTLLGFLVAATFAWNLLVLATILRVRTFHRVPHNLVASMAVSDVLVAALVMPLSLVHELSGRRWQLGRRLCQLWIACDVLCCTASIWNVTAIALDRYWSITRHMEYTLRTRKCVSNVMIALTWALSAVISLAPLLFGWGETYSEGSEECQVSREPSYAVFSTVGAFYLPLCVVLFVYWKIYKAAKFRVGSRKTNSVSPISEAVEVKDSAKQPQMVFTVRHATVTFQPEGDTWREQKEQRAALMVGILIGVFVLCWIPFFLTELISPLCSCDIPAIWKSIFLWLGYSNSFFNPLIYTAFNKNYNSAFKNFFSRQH
MOR-DOR inv ag: inverse agonists of MOR-DOR heterodimerization, primary screen, cell-based, luminescence | Mu-type opioid receptor (Homo sapiens) + Delta-type opioid receptor (Homo sapiens), … | cell-based MOR-DOR heterodimer luminescence, inverse agonism | inhibition, % at 9.3 µM | actives 0.21% (n = 340,000) | AID 504357, 2011; in the data active = inhibition above about 22%, passing the limit was not always enough;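 also: 0% = cells with DMSO and 100% = wells without cells with DMSO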
HTR5A inv ag: HTR5A inverse agonists in luminescence cell assay, primary screen, counter-screen for OPRM1-OPRD1 heterodimer inverse agonist project, full-deck HTS | 5-hydroxytryptamine receptor 5A (Homo sapiens), P47898 | HTR5A cell line, inverse agonism | inhibition, % at 9.3 µM | actives 0.083% (n = 340,000) | AID 504634, 2011; in the data active = inhibition mostly above about 23%, no sharp cut-off; inactive = mostly below about 18%;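 also: 0% = cells with DMSO and 100% = no-cell wells with DMSO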
HTR2A ag: mouse Htr2a agonists via beta-arrestin recruitment, primary screen, cell-based, luminescence. actives 0.66% (n = 360,000). activation, % at 7.6 µM. CHO-K1 mHTR2A beta-arrestin complementation; percent of 30 µM serotonin response. 5-hydroxytryptamine receptor 2A (Mus musculus), P35363;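 active = activation above a run cutoff, the mean activation of all tested compounds plus 3 SD, cut at about 14% in these data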;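 also: 0% = plate median of compound wells and 100% = 30 µM serotonin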
OPRM1-OPRD1 ag: agonists of OPRM1-OPRD1 heterodimerization, primary screen, cell-based, luminescence. Mu-type opioid receptor (Homo sapiens) + Delta-type opioid receptor (Homo sapiens), …. cells. AID 504326, 2011. activation, % at 9.3 µM. actives 0.3% (n = 340,000); in the data active = activation above about 18%;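 also: 0% = vehicle-treated cells and 100% = reference agonist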
HGIII-sPLA2 inh: human group III sPLA2 inhibitors, primary screen, biochemical, QFRET, BODIPY PC-A2 liposome substrate. QFRET BODIPY PC-A2 liposome hydrolysis, fluorescence. inhibition, % at 12.2 µM. actives 0.56% (n = 370,000);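 active = inhibition above mean plus 3 SD of compounds lying within the high and low control bounds, cut at about 19% in these data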;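 also: 0% = median of test compound wells and 100% = no enzyme DMSO wells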
* hit, by the source's call. The list is not random: actives were taken first. Their share in the collection is about 2.2%.

For CCN(CC)c1nc2ccccc2n2cnnc12 the results were HTR5A ag 13*, MOR-DOR inv ag -2, HTR5A inv ag 15, HTR2A ag -1, OPRM1-OPRD1 ag 0 and HGIII-sPLA2 inh 1.
CCCCOCCCNC(=O)C[C@H]1C[C@@]2(C(=O)OC)C(=C[C@H](C(C)C)O[C@@H]2C2CC2)N(Cc2cccc3ccccc23)C1=O was read as HGIII-sPLA2 inh -8.
Screening O=C(COc1ccccc1)N/N=C/c1ccc(O[C@@H]2O[C@H](CO)[C@@H](O)[C@H](O)[C@H]2O)cc1 returned HTR5A ag 13*, MOR-DOR inv ag 11, HTR5A inv ag 4, HTR2A ag 5, OPRM1-OPRD1 ag -2 and HGIII-sPLA2 inh 0.
`CCN(CC)S(=O)(=O)c1ccc(NC(=O)COc2c(OC)cccc2OC)cc1` gave HTR5A ag 13*, MOR-DOR inv ag 2, HTR5A inv ag 3, HTR2A ag -4, OPRM1-OPRD1 ag 0 and HGIII-sPLA2 inh -17.
Cc1ccc(Cn2c(C(C)Nc3nc(-c4ccc(F)cc4)cs3)nc3cc(C(=O)NCCCO)ccc32)cc1 (stereo unspecified) was read as HTR5A ag 8, MOR-DOR inv ag 6, HTR5A inv ag -15, HTR2A ag -1, OPRM1-OPRD1 ag -1 and HGIII-sPLA2 inh -25.
Screening COc1cccc(NC(=O)CN(C)CC(=O)NCC(=O)Nc2ccc(F)cc2)c1 returned HTR5A ag -2, MOR-DOR inv ag 16, HTR5A inv ag -8, HTR2A ag -4, OPRM1-OPRD1 ag -4 and HGIII-sPLA2 inh 2.
For CCCC[C@H](C(=O)N(C)c1cccc(OC)c1)[C@@H](O)c1ccc(Cl)cc1 the results were HGIII-sPLA2 inh -1.
Screening CCOCc1nnc(NC(=O)c2cc(OC)c(OC)cc2[N+](=O)[O-])s1 returned HTR5A ag 12*, MOR-DOR inv ag -3, HTR5A inv ag 3, HTR2A ag 0, OPRM1-OPRD1 ag 1 and HGIII-sPLA2 inh 0.
O=C1Nc2ccccc2S/C1=C/Nc1cccc(Cl)c1 was read as HTR5A ag 14*, MOR-DOR inv ag -121, HTR5A inv ag 3, HTR2A ag -6, OPRM1-OPRD1 ag 23* and HGIII-sPLA2 inh 2.
`CN1CCc2c(sc3c2c(=O)n(-c2ccc(Cl)cc2)c2nncn32)C1` gave HTR5A ag -2, MOR-DOR inv ag 1, HTR5A inv ag -2, HTR2A ag 8, OPRM1-OPRD1 ag 0 and HGIII-sPLA2 inh -1.
`O=C(N[C@@H](Cc1ccccc1)C(=O)OCc1ccccc1)c1nc[nH]c1C(=O)N1CCN(c2ccccc2)CC1` gave HTR5A ag 13*, MOR-DOR inv ag -16, HTR5A inv ag -32, HTR2A ag -3, OPRM1-OPRD1 ag 3 and HGIII-sPLA2 inh -2.
Screening CN(C1CCS(=O)(=O)C1)S(=O)(=O)c1ccccc1[N+](=O)[O-] (stereo unspecified) returned HTR5A ag 11*, MOR-DOR inv ag 1, HTR5A inv ag -31, HTR2A ag -2, OPRM1-OPRD1 ag 0 and HGIII-sPLA2 inh 4.
For Cc1[nH]nc2c1C(c1ccc(Br)cc1)N(Cc1ccccc1)C2=O (stereo unspecified) the results were HGIII-sPLA2 inh -16.
For COc1ccc(N(C(=O)CCl)C(C(=O)NCCc2ccccc2)c2cccs2)cc1Cl (stereo unspecified) the results were HTR5A ag 54*, MOR-DOR inv ag -394, HTR5A inv ag -145, HTR2A ag 2, OPRM1-OPRD1 ag 66* and HGIII-sPLA2 inh 0.
Screening COc1ccc(C[C@H]2CN3C(=NC[C@H]3Cc3ccccc3)N2CCNC(=O)c2ccc(C)c(Br)c2)cc1 returned HTR5A ag 8, MOR-DOR inv ag -77, HTR5A inv ag -59, HTR2A ag -8 and OPRM1-OPRD1 ag 13.
For Cc1ccc2oc(/N=C(\N)NC(=O)C3CC3)nc2c1 the results were HTR5A ag 6, MOR-DOR inv ag -8, HTR5A inv ag -15, HTR2A ag -3, OPRM1-OPRD1 ag 2 and HGIII-sPLA2 inh -5.
Screening CCOC(=O)C1CCN(Cc2cnc(Oc3ccc(OC)cc3)s2)CC1 returned HTR5A ag 12, MOR-DOR inv ag 1, HTR5A inv ag -32, HTR2A ag 22*, OPRM1-OPRD1 ag 0 and HGIII-sPLA2 inh -9.
Screening COC(=O)CN(C)C(=O)CC1C(=O)NCCN1CC(C)(C)C (stereo unspecified) returned HTR5A ag 13*, MOR-DOR inv ag -10, HTR5A inv ag -14, HTR2A ag 7, OPRM1-OPRD1 ag 1 and HGIII-sPLA2 inh 4.
For Cn1c(SCC(=O)c2ccccc2)nc2cccnc21 the results were HTR5A ag 9.7*, MOR-DOR inv ag -11, HTR5A inv ag 12, HTR2A ag -1, OPRM1-OPRD1 ag 2 and HGIII-sPLA2 inh -19.
For CN(CCO)c1ccc(-c2nn(C)c(=O)c3ccccc23)cc1[N+](=O)[O-] the results were HTR5A ag 3, MOR-DOR inv ag 7, HTR5A inv ag 14, HTR2A ag 1, OPRM1-OPRD1 ag -1 and HGIII-sPLA2 inh 0.
COC(=O)c1cccc(NC(=O)CCNC(=O)c2ccco2)c1 was read as HTR5A ag 13*, MOR-DOR inv ag -16, HTR5A inv ag -29, HTR2A ag 2, OPRM1-OPRD1 ag 3 and HGIII-sPLA2 inh 3.
COc1ccccc1NC(=S)NC(=O)c1ccc(Cn2cc(Br)cn2)cc1 was read as HTR5A ag 13*, MOR-DOR inv ag -77, HTR5A inv ag -4, HTR2A ag 1, OPRM1-OPRD1 ag 11 and HGIII-sPLA2 inh 10.
C=c1[nH]cc(C(C)c2c(C)n(C)c3ccccc23)/c1=C/C (stereo unspecified) was read as HGIII-sPLA2 inh -1.
`O=C(Nc1nc(-c2cccc3ccccc23)cs1)c1cnccn1` gave HTR5A ag 10*, MOR-DOR inv ag 5, HTR5A inv ag -26, HTR2A ag -1, OPRM1-OPRD1 ag -1 and HGIII-sPLA2 inh 5.

Compound activity deposited in PubChem BioAssay by The Scripps Research Institute Molecular Screening Center.
